Nrf2 block: Nrf2 qHTS screen for inhibitors; A549 ARE-Fluc reporter, luciferase luminescence, 18-24 h; Potency, µM (highest dose often 46 µM), usual class: inhibitors; hit rate 2.1% among 360,000; AID 504444, 2011; also: nearly all actives have a fitted effect of over 60% in size
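A549 ARE_Fluc cells, 5000/well, 5% FBS OPTI-MEM; compounds in dose-response, 18-24 h at 37 °C/5% CO2; CellTiter-Fluor viability read (Ex 405/Em 525), then BugLite luciferase luminescence = Nrf2 activity.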
A549 viability: Nrf2 qHTS screen for inhibitors: counterscreen for cytotoxicity. A549 ARE-Fluc cells, CellTiter-Fluor viability, 18-24 h. Potency, µM (highest dose often 46 µM), most hits filed as inhibitors. hit rate 0.16% among 390,000
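A549 ARE_Fluc cells in 5% FBS OPTI-MEM were exposed to compounds in concentration-response for 18-24 h at 37 deg C. Viability was read by CellTiter-Fluor fluorescence (Ex 405/Em 525) after 30 min, before the luciferase read.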
Nrf2 ARE act: qHTS of Nrf2 Activators; AREc32 ARE-luciferase reporter (MCF7-derived line), luminescence, 24 h; Potency, µM (titrated, usually from 46.1 µM), most hits filed as activators; hit rate 0.31% among 410,000; also: nearly all actives have a fitted effect of over 65% in size
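AREc32_Fluc, 1000 cells/well, OPTI-MEM + 5% FBS, o/n 37 deg C 5% CO2; 23 nL cpd by pin tool, 24 hr; Steady-Glo 30 min RT, luminescence.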
ATXN2 expr inh: Primary qHTS for Inhibitors of ATXN expression | HEK-293 ATXN2-luciferase reporter, luminescence, 24 h | Potency, µM (doses to about 57 µM), actives largely listed as inhibitors | hit rate 0.72% among 360,000 | AID 1745845, 2022; also: nearly all actives have a fitted effect of over 55% in size
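qHTS (up to 57 uM final) was run with 24 h compound exposure of reporter cells at 37 °C. Each well was multiplexed: SteadyGlo luminescence measured ATXN2-luciferase expression after a fluorogenic Gly-Phe-AFC viability readout (25 uM final).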
ATXN viability: Viability Counterscreen for Primary qHTS for Inhibitors of ATXN expression | Potency, µM (series often up to 56.7 µM), usual class: cytotoxic | hit rate 0.49% among 400,000 | S2 cells (HEK-293 line with an ATXN2-luciferase reporter) viability, CellTiter-Fluor protease fluorescence, 24 h; also: nearly all actives have a fitted effect of over 40% in size
Hits are given with their value; – = inactive; ? = inconclusive; · = no result shown; ! = repeats disagree; [ ] = another dose, or the depositor's remark. A selection: hits, their analogues and other compounds. The true share with any hit is near 2.9%. Calls follow the shape of the dose curve; as a rule, active = well fitted curve in the direction sought with a large enough effect; inconclusive = small, poorly fitted or top-dose-only effect, or another doubt; inactive = no such curve, though single readings can be large; an effect the other way counts as inactive or inconclusive.

SMILES | Nrf2 block | A549 viability | Nrf2 ARE act | ATXN2 expr inh | ATXN viability
Cc1ccc(C)c(Oc2cc(NC(=O)CCCn3nc(C)c([N+](=O)[O-])c3C)cc([N+](=O)[O-])c2)c1 | 23.1µM | ? | – | – | ?
O=C1COc2ccc(S(=O)(=O)N3CCc4ccccc43)cc2N1 | – | – | – | – | –
Cc1cc(NC(=O)c2cccc(S(=O)(=O)N(C)C)c2)n(-c2ccccn2)n1 | 26µM | – | – | – | –
CN(CCOc1ccccc1)C(=O)c1ccc2c(c1)OCO2 | – | – | – | – | –
CCOc1ccccc1OCC1CNCCO1 (configuration not stated) | · | · | · | – | –
COC(=O)C1=C(C(=O)OC)[C@@H]2N(Cc3ccccc3)c3ccccc3[C@@]23C[C@@H](C(=O)OC)N(C(=O)c2cccs2)C3=N1 | 29.1µM | ? | – | ? | ?
CN1C(=O)CC(CC(=O)N2CCCCC2CCO)(c2cccc(F)c2)C1=O (configuration not stated) | · | · | · | · | –
CCN1c2ccccc2-c2nc(SCC(=O)Nc3cc(F)ccc3F)ncc2S1(=O)=O | ? | – | – | – | –
COc1cccc(/C=N/NC(=O)c2c(C)nc3ccc(Br)cn23)c1O | ? | – | – | 0.631µM | –
CC1(C)CC(=O)C/C(=N/NC(=O)c2ccc(-c3ccccc3)cc2)C1 | 16µM | – | – | · | –
Cc1ccc2c(Cl)cc(Cl)c(OCC(=O)Nc3cc(S(=O)(=O)N(C)C)ccc3C)c2n1 | 15µM | – | – | ? | –
CSc1nnc(CNC(=O)c2c(-c3ccccc3)noc2C)n1-c1ccc(F)cc1 | · | · | · | · | –
COC(=O)C(C)Nc1cccc(Br)c1 (configuration not stated) | – | – | – | · | –
COc1cccc(CC2(CO)CCCN(Cc3[nH]c4ccc(C)cc4c3C)C2)c1 (configuration not stated) | ? | ? | – | 25µM | ?
CN1C(=O)CC2(C=CC(=O)C=C2OC(=O)c2ccccc2)c2ccccc21 (configuration not stated) | – | – | · | · | ·
Cc1c(C(=O)N2CCN(C)CC2)sc2ncnc(NCC3(c4ccccc4)CCOCC3)c12 | · | · | · | · | –
O=C(NNC(=O)c1cccnc1SCc1cccc([N+](=O)[O-])c1)c1ccccn1 | ? | – | – | 7.9µM | –
CCc1ccc(NC(=O)c2ccc(CNS(=O)(=O)c3ccc4c(c3)C(C)(C)C(=O)N4C)cc2)cc1 | – | – | – | · | ·
CCC(=O)NC(c1ccccc1OC)c1ccc2cccnc2c1O (configuration not stated) | ? | – | – | ? | ?
COc1ccc(CCNC(=O)c2ccc3ccccc3n2)cc1OC | 23µM | – | – | – | –
OC1(c2cccnc2)CCN(Cc2ccc3c(c2)CN(Cc2ccc(F)c(F)c2)CCO3)CC1 | · | · | · | · | –
CC(=O)Nc1ccc(C=NNc2nnc(NN=Cc3ccc(NC(C)=O)cc3)c3ccccc23)cc1 | 18.4µM | – | – | – | –
O=C(N/N=C/c1ccc(O)cc1O)/C(=C/c1ccccc1)CCO | ? | – | – | 10µM | ?
CC(C)C1C(=O)N(Cc2cn(CCC3OCCO3)nn2)CCS(=O)(=O)N1Cc1ccc(-c2ccc(Cl)cc2)cc1 (configuration not stated) | · | · | – | 28µM | ?
COc1ccc2[nH]c(C(=O)N3CCc4ccccc4C3)c(C)c2c1 | 18µM | – | – | · | –
SMILES | Nrf2 block | A549 viability | Nrf2 ARE act | ATXN2 expr inh | ATXN viability
CCCc1[nH]n(-c2nc3ccccc3s2)c(=O)c1C=NCCCOC | – | – | – | – | –
CCC1=Nc2cc(C(=O)N3CCC(C)CC3)ccc2Sc2ccc(C)cc21 | 18µM | ? | – | ? | ·
CC1C(=O)N(Cc2cn(Cc3ccco3)nn2)CCS(=O)(=O)N1Cc1ccc(-c2ccccc2Cl)cc1 (configuration not stated) | · | · | – | – | 11µM
Oc1cccc(C(Nc2nccs2)c2ccc3cccnc3c2O)c1 (configuration not stated) | 16.4µM | – | – | ? | –
Cc1cccc(N2CCN(C(=O)c3cc(S(=O)(=O)N4CCC(C)CC4)cn3C)CC2)c1C | · | – | – | · | ·
CC(C)CC(=O)NC(NC(=S)Nc1ccccc1)C(Cl)(Cl)Cl (configuration not stated) | – | – | – | – | –
Cn1nnnc1Sc1ncnc2scc(-c3ccsc3)c12 | ? | ? | ? | 14µM | ?
COC(=O)c1[nH]c2c(c1C)C(=O)CC(c1ccc(OC)c(OC)c1)C2 (configuration not stated) | ? | – | – | – | –
Cc1sc2ncn(CC(=O)NCCCC(=O)Nc3ccc(C(C)C)cc3)c(=O)c2c1C | 29µM | ? | – | – | –
CN(C(=O)COC(=O)c1nc(Cl)c(Cl)c(Cl)c1Cl)C1CCS(=O)(=O)C1 (configuration not stated) | – | ? | 12.6µM | ? | ·
CCOc1ccc(N2C(=O)c3[nH]nc(-c4ccc(OC)cc4)c3C2c2cccs2)cc1 (configuration not stated) | 23µM | ? | – | ? | 18µM
CC(C)Nc1nc(NCCOc2ccccc2Cl)c2sc(-c3ccccc3)cc2n1 | · | · | – | ? | ?
CC(C)(C)c1nnc(NC(=O)CCS(=O)(=O)c2ccccc2)s1 | – | – | 16µM | – | ?
CCN(CC)CCOc1ccc(C(=C(Cl)c2ccccc2)c2ccccc2)cc1 | · | · | · | – | ·
Cc1c(C(=O)OCc2nc3scc(-c4ccccc4)c3c(=O)[nH]2)cccc1[N+](=O)[O-] | 21µM | – | – | – | –
CN(CCc1ccccc1)C(=O)c1cccc(NC(=O)Cc2cccc(NC(=O)C3CCCN(C(=O)C4CCCCC4)C3)c2)c1 (configuration not stated) | ? | – | – | – | –
C[C@@H](O)[C@H]1C(=O)N2C(C(=O)OCOC(=O)C(C)(C)C)=C(SC3CN(C4=NCCS4)C3)[C@H](C)[C@H]12 | · | · | · | – | ·
Cc1ccc(CS(=O)(=O)c2ncc(Cl)c(C(=O)Nc3nnc(C(C)C)s3)n2)cc1 | 20.6µM! | ? | – | ? | ?
CCc1c(C)nc2c(-c3ccccc3)c(C)[nH]n2c1=O | – | – | – | – | –
CCOC(=O)c1c(C)[nH]c(C(=O)Nc2ccc(NC(C)=O)cc2)c1C | 8.2µM | – | – | · | –
CCOC(=O)c1c(NC(=O)CN2CCCCC2)sc2c1CCN(C(=O)OCC)C2 | 23.1µM | ? | – | – | ?
COc1cccc(NC(=O)c2cc3ccccc3o/c2=N\O)c1 | ? | – | – | · | –
CCN(CC)c1ccc(/C=C/c2cccc[n+]2C)c(OC)c1 | 5.8µM | 7.3µM | – | 3.2µM | 8.9µM
NC(N)=N/N=C/c1ccccc1 | – | – | – | – | ?
